Eya2 inh: inhibitors of human Eya2 phosphatase activity. O00167. recombinant Eya2, OMFP fluorescence dephosphorylation (OMFP is methylfluorescein phosphate). Potency, µM (titrated, usually from 76.9 µM), usual class: inhibitors. 330,000 compounds, 0.006% hits. AID 488837
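Eya2 protein (added as 0.2 uM solution) was preincubated with compound for 10 min at ambient temperature in 50 mM HEPES pH 7.5, 50 mM NaCl, 5 uM MgCl2, 0.05% BSA, 1 mM DTT. OMFP (added at 50 uM) then reacted 10 min; fluorescence read at 485/525 nm.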
GALK inh: galactokinase (human) inhibition | P51570 | Purified GALK, Kinase-Glo residual ATP luminescence | Potency, µM (doses to about 57.5 µM), most hits filed as inhibitors | 270,000 compounds, 0.007% hits | AID 1868
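Quantitative HTS: GALK 5 nM, ATP 35 uM, galactose 100 uM, 1 h room temperature, then luciferase-based ATP detection.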
Apoferritin bind: binds horse apoferritin like a general anesthetic. P02791. apoferritin/1-aminoanthracene competitive binding, fluorescence. Potency, µM (top dose mostly 77.5 µM), most hits filed as inhibitors. 350,000 compounds, 0.074% hits. AID 485281; note: nearly all actives have a fitted effect of over 20% in size
Target sequence (P02791 2-175 limits assumed): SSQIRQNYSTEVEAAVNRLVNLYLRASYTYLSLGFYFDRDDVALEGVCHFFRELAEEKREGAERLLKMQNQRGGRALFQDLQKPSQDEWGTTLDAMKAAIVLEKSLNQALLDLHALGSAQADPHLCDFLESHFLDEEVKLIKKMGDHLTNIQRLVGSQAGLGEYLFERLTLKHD
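10 uM apoferritin + 50% sat. 1-AMA, PBS; cpd 10 min RT; Ex380/Em535 endpoint; normalized to free probe vs complex; 4-param Hill fit; propofol titration as pos. ctrl.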
Six1-Eya2 inh: blocks human Six1 binding to Eya2; AID 651725; AlphaScreen GST-Six1/His-Eya2 binding, biochemical; active compounds read low; Q15475+O00167; activity change, % (test concentration not listed); 360,000 compounds, 0.56% hits; in the data active = activity change below about -65%; inconclusive = mostly about -30% to -63%
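AlphaScreen luminescence read after one hour at 37 °C in darkness. Pin-transferred compounds met GST-Six1 and His-Eya2 protein (5X stock 250 nM/500 nM) plus glutathione donor and Ni-chelate acceptor beads (5X, 50 ug/mL).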
CtBP-E1A inh: CtBP/E1A binding inhibition; AlphaScreen GST-E1A/His-CtBP binding, 1536-well; active compounds read low; activity change, % (test concentration not listed); 340,000 compounds, 0.49% hits; in the data active = activity change below about -65%; inconclusive = mostly about -30% to -63%
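Steps: dispense buffer (Tris pH 8.0, NaCl 300 mM, TCEP 1 mM, BSA, Tween 20); add 5X protein mix (GST-E1A, His-CtBP, 125 nM each); pin 23 nL compound; 2 h at 37 °C, dark; add 5X beads (50 ug/mL); 1 h; read.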
JMJD2E inh: inhibitors of human JMJD2E histone demethylase; B2RXH2; JMJD2E catalytic domain, FDH-coupled NADH fluorescence (FDH is formaldehyde dehydrogenase); Potency, µM (top dose mostly 57.1 µM), hits mostly inhibitors; 230,000 compounds, 1.6% hits; AID 2147; active = well fitted inhibition curve with a large enough effect, not every such curve was filed as active; inconclusive = small, poorly fitted or top-dose-only effect, or another doubt; inactive = no such curve, though single readings can be large or run the other way; note: nearly all actives have a fitted effect of over 50% in size
Target sequence (B2RXH2 1-337 limits assumed): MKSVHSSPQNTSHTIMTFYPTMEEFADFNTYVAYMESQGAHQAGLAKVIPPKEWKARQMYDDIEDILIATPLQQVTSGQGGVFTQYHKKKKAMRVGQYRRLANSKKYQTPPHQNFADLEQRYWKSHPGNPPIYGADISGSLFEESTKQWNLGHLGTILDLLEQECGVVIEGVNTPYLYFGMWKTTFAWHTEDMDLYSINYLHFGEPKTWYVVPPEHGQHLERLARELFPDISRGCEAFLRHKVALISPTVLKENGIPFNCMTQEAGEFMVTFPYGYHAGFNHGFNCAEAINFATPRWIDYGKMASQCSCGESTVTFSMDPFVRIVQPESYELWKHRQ
A number is an active result; – = inactive; ? = inconclusive; · = no result given; [ ] = dose if it differs, or a comment. This is one part of a sample in which hits are shown more often than they occur. Unless noted, calls come from the whole dose curve; as a rule, active = well fitted curve in the direction sought with a large enough effect; inconclusive = small, poorly fitted or top-dose-only effect, or another doubt; inactive = no such curve, though single readings can be large; an effect the other way counts as inactive or inconclusive.

SMILES	Eya2 inh	GALK inh	Apoferritin bind	Six1-Eya2 inh	CtBP-E1A inh	JMJD2E inh
Cc1ncc(CO)c(/C=N/NC(=O)c2ccccc2Br)c1O	–	–	–	-90.5	-82.6	?
COc1cc(C(=O)Oc2c(OC)cc(C(=S)N3CCOCC3)cc2OC)cc(OC)c1OC	–	–	–	–	–	·
C[C@@](N)(Cc1ccc(O)cc1)C(=O)O	·	·	–	·	·	–
CCOc1ccccc1NC(=O)CN(c1ccc(OC)cc1)S(=O)(=O)c1c(C)[nH]c(=O)[nH]c1=O	–	–	–	-84.0	-84.2	·
CCOC(=O)c1c(C)oc2c1c1c(c3ccccc32)OCN(CCCC(=O)O)C1	–	–	–	–	–	10µM
COc1ccc2c(c1)c1ccc3c(c1n2C)C(=O)C=CC3=O	–	–	–	-69	·	–
COC(=O)CCC(=O)CN	–	–	–	–	–	28µM
COc1ccc(N=Nc2ccc3ccccc3c2)c(O)c1	–	–	–	?	·	·
CSc1ccc(/C=N/N2CCN(Cc3ccccc3)CC2)cc1	–	–	–	?	?	11.2µM
COC(=O)c1ccccc1S(=O)(=O)N1CCc2nc(COc3ccccc3)c3c(c2C1)CO[C@@H](C)C3	·	·	·	·	·	–[11.4 µM]
Oc1c(Cl)cc(Cl)cc1CNc1ccccn1	–	–	–	-72.4	?	·
O=C(N/N=C/c1sc2ccccc2c1O)c1ccccc1	–	–	–	-87	?	22µM
CC(C)(C)c1ccc(OCCNC(=O)c2ncn[nH]2)cc1	–	–	?	-67	-66	–
O=c1c(CN2CCN(c3ccccn3)CC2)coc2ccccc12	–	–	–	–	–	–
Oc1ccc(/C=N/Nc2nccnc2Cl)c(O)c1	–	–	–	-92	-96	?
Cc1ccc(-c2ccc(/C=N/NC(=O)CN3CCCC3)o2)cc1Cl	–	–	17.8µM	–	–	–
COc1ccc(CNC(=O)C(=O)Nc2c3c(nn2-c2ccccc2)CSC3)cc1	·	·	–	·	·	·
COc1ccc(C2c3[nH]c4ccccc4c3CC3C(=O)N(CCc4ccc(OC)c(OC)c4)CC(=O)N32)cc1 (stereo not given)	·	·	·	·	·	–
CN1C(=O)c2cccc3c(S(=O)(=O)NCCc4ccccc4)ccc1c23	–	–	–	–	–	·
COc1ccc(CNCc2cc3c(cc2[N+](=O)[O-])OCO3)cc1	–	–	–	–	–	·
O=C(NCc1ccccc1)c1ncn(Cc2ccccc2)c1C(=O)NCc1ccccc1	–	·	·	–	–	·
CC(C)C(=O)NC(=O)C1CCCN1C(=O)/C=C/c1ccccc1 (stereo not given)	·	·	–[15.3 µM]	·	·	·
C=CCN1CCc2c(cc(O)c(O)c2Cl)C(c2cccc(C)c2)C1 (stereo not given)	·	·	–	·	·	14µM
N#CC1=C(S)N(c2ccccc2)C(c2ccc(-c3cc(Cl)ccc3Cl)o2)NC1=O (stereo not given)	–	–	–	–	–	–
Oc1ccc(/C=N/Nc2ncc(Br)cn2)c(O)c1	–	·	–	-88	-92	11µM
SMILES	Eya2 inh	GALK inh	Apoferritin bind	Six1-Eya2 inh	CtBP-E1A inh	JMJD2E inh
CN1COc2ccc3ccccc3c2C1	–	–	–	–	–	14µM
CCCCCCNc1cc2n(c(=O)n1)CCc1cc(OC)c(OC)cc1-2	–	–	–	-71	-81	?
CCOc1cc([N+](=O)[O-])cc(/C=N/NC(=O)c2c(-c3ccccc3)noc2C)c1O	–	–	–	-91	-92	·
C=CCOc1c(CNc2ccc3[nH]c(=O)[nH]c3c2)cccc1OC	–	–	–	–	–	20µM
CCCCCCCCCCCCC/C=C/[C@@H](O)[C@H](COP(=O)([O-])OCC[N+](C)(C)C)NC(=O)CCCCCCCCCCCCCCCCC	·	·	·	·	·	–
O=C(Nc1nc(-c2ccccn2)cs1)c1cc2ccccc2o1	–	–	–	-77	-68	?
CCCCCC1CC(CC(=O)Nc2ccc([N+](=O)[O-])cc2)OC1=O (stereo not given)	–	–	?	–	–	–
Cc1cccc(C)c1N=Nc1c(C)cc(O)cc1C	–	–	25.1µM	?	?	·
CCN(CC)CCOC(=O)[C@@H](Cc1cccc2ccccc12)C[C@@H]1CCCO1	·	·	–	·	·	–
Clc1cccc(Cl)c1CNc1ccc(N2CCCC2)cc1	?	–	–	?	–	12.6µM
O=c1oc2ccccc2c(O)c1Sc1c(O)c2ccccc2oc1=O	·	·	·	-74	-83	·
CO[C@H]1COC(=O)[C@H](C)NC(=O)[C@@H](C)COC(=O)C/C=C\[C@@H]1C	·	·	–[15.3 µM]	·	·	·
CCOC(=O)/C(C)=N/NC(C)=O	·	·	·	·	·	–
COc1ccccc1C1NC(c2ccccc2OC)C(C)C(=O)C1C (stereo not given)	–	–	?	–	–	–
O=C(COC(=O)c1ccccc1O)NC12CC3CC(CC(C3)C1)C2	–	·	·	–	–	·
O=C(NC[C@@H]1CCCCN1)c1cc(OCC(F)(F)F)ccc1OCC(F)(F)F	·	·	–	·	·	–
COC(=O)[C@@]1(Cc2ccccc2-c2ccco2)C=C[C@H](C)[C@@H](c2ccccc2)N1C(=O)C(F)(F)F	·	·	·	·	·	–
CCOc1ccccc1Nc1cc2n(c(=O)n1)CCc1cc(OC)c(OC)cc1-2	–	–	–	?	?	·
N#CC1=C(S)N(c2ccccc2)C(c2ccc(-c3ccc(Cl)c(Cl)c3)o2)NC1=O (stereo not given)	–	–	–	–	–	25µM
Cn1cc([N+](=O)[O-])c(C(=O)Nc2ccc(C3CCCCC3)cc2)n1	–	–	7.9µM	–	–	–
CC(NC(=O)C1CCCN1C(=O)CN)C(=O)O (stereo not given)	·	·	–	·	·	·
Cc1cccc(CNc2ncncc2-c2cccc(NS(C)(=O)=O)c2)c1	·	·	–	·	·	?
CCOc1ccc(N(CC(=O)Nc2ccc(OC)cc2OC)S(=O)(=O)c2c(C)[nH]c(=O)[nH]c2=O)cc1	–	–	–	-85.0	-91.9	·
COc1ccc(C2OC3C(CO)OC(n4cnc5c(=O)[nH]c(N)nc54)C3O2)cc1 (stereo not given)	·	·	–	·	·	–
Oc1ccc(/C=N/N(Cc2ccccc2)c2ccccc2)c(O)c1O	–	–	–	–	–	20µM
Cc1ccc(-n2[nH]c(C)c(/C=N/NC(=O)c3ccc(O)cc3O)c2=O)cc1	–	–	–	?	?	·
CC1=C(SCCC#N)S/C(=C2\SC(C)=C(SCCC#N)S2)S1	–	–	–	-78.0	–	–
